# PubChem BioAssay (Tox21)
# Several values for one entry are separate records, joined by “and”; a condition that tells them apart may be missing. Equal entries are not always repeated. Records with an inconclusive call do not appear. Entries that show only a call come without a potency. Some compounds were tested as several samples or in several runs, with calls that do not always agree. Activity calls are given as the source filed them. Unless noted, calls follow the shape of the dose curve; as a rule, active = well fitted curve in the direction sought with a large enough effect in the repeat runs; inconclusive = weak or mixed curves; inactive = no such curve, though single readings can be large; an effect the other way counts as inactive or inconclusive.
# Legend:
# [1] = qHTS assay to identify small molecule antagonists of the thyroid receptor (TR) signaling pathway - cell viability counter screen (AID 743064); also: nearly all actives have a fitted effect of over 50% in size; also: potency is read from the fitted curve at half-maximal effect
# Procedure, shortened: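 GH3.TRE-Luc cells, 4 h pre-plating; cpd + T3 1 nM final; 37 °C 23.5 h; CellTiter-Fluor 30 min; fluorescence read.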
# [2] = qHTS assay to identify small molecule antagonists of the thyroid receptor (TR) signaling pathway (AID 743065); also: nearly all actives have a fitted effect of over 55% in size; also: potency is read from the fitted curve at half-maximal effect
# Procedure, shortened: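 GH3.TRE-Luc rat pituitary cells carrying two TR response elements driving luciferase were plated for 4 h, given compound plus 1 nM T3 (final), and incubated 23.5 h at 37 C. ONE-Glo luminescence measured reporter inhibition; CellTiter-Fluor fluorescence tracked cytotoxicity.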
# [3] = system: thyroid hormone receptor (rat, GH3 cells); experiment: qHTS assay to identify small molecule agonists of the thyroid receptor (TR) signaling pathway (AID 743066; calls by dose curve)
# [4] = qHTS assay to identify small molecule antagonists of the estrogen receptor alpha (ER-alpha) signaling pathway - cell viability counter screen (AID 743074; calls by dose curve;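 also: HEK293 cells carrying ER-alpha-UAS-bla reporter stimulated with 17beta-estradiol; nearly all actives have a fitted effect of over 45% in size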)
# [5] = target: Estrogen receptor (Homo sapiens) (UniProt P03372); experiment: qHTS assay to identify small molecule agonists of the estrogen receptor alpha (ER-alpha) signaling pathway (AID 743075; calls by dose curve;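 also: HEK293 GripTite cells with ER-alpha and UAS-driven beta-lactamase reporter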)
# [6] = target: Estrogen receptor (Homo sapiens) (UniProt P03372); experiment: qHTS assay to identify small molecule agonists of the estrogen receptor alpha (ER-alpha) signaling pathway using the BG1 cell line (AID 743079); also: nearly all actives have a fitted effect of over 20% in size; also: potency is read from the fitted curve at half-maximal effect
# [7] = qHTS assay to identify small molecule antagonists of the estrogen receptor alpha (ER-alpha) signaling pathway using the BG1 cell line (AID 743080; calls by dose curve;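 also: BG1 cells stimulated with 17beta-estradiol alongside compound; series mostly up to about 70 µM; nearly all actives have a fitted effect of over 25% in size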)
# Procedure, shortened: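 BG1-Luc-4E2 cells (endogenous full-length ER-alpha, stable 4×ERE-luciferase) were starved 5 days in phenol-red-free medium with 10% charcoal-stripped FBS, plated 24 h, then given compound plus 17beta-estradiol for 21.5 h at 37 C; ONE-Glo luminescence read after 30 min.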
# [8] = qHTS assay to identify small molecule antagonists of the estrogen receptor alpha (ER-alpha) signaling pathway using the BG1 cell line - cell viability counter screen (AID 743081);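 also: compound given together with 17beta-estradiol as the ER stimulus; series mostly up to about 70 µM; nearly all actives have a fitted effect of over 45% in size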
# Aromatase (Homo sapiens) = Aromatase (Homo sapiens) (UniProt P11511); experiment: qHTS assay to identify aromatase inhibitors (AID 743083); also: series mostly up to about 70 µM; nearly all actives have a fitted effect of over 55% in size
# [9] = qHTS assay to identify aromatase inhibitors - cell viability counter screen (AID 743084);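 also: cells stimulated with testosterone during compound exposure; nearly all actives have a fitted effect of over 55% in size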; also: potency is read from the fitted curve at half-maximal effect
# [10] = target: Aryl hydrocarbon receptor (Homo sapiens) (UniProt P35869); experiment: qHTS assay to identify small molecule that activate the aryl hydrocarbon receptor (AhR) signaling pathway (AID 743085); also: nearly all actives have a fitted effect of over 15% in size; also: potency is read from the fitted curve at half-maximal effect;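 as to activation: HG2L7.5c1 human HepG2 liver cells with stably integrated DRE-driven firefly reporter; series mostly up to about 70 µM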
# Procedure, shortened: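 Luminescence read-out: ONE-Glo reagent, 30 min at room temperature, in HG2L7.5c1 HepG2 reporter cells treated 24 h at 37C. Viability was measured beforehand by CellTiter-Fluor fluorescence after 30 min at 37C.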
# [11] = qHTS assay to identify small molecule that activate the aryl hydrocarbon receptor (AhR) signaling pathway - cell viability counter screen (AID 743086);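 also: HepG2 liver cells carrying the AhR DRE luciferase reporter; series mostly up to about 70 µM; nearly all actives have a fitted effect of over 45% in size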
# Procedure, shortened: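 HepG2-AhR-luc (HG2L7.5c1) cells, 4000/well, were preincubated 5 h at 37C, exposed to compound in qHTS format for 24 hr at 37C, then given CellTiter-Fluor for 30 min; viability was read as fluorescence in the reporter wells.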
# [12] = target: Peroxisome proliferator-activated receptor gamma (Homo sapiens) (UniProt P37231); experiment: qHTS assay to identify small molecule antagonists of the peroxisome proliferator-activated receptor gamma (PPARg) signaling pathway (AID 743191; calls by dose curve; also: nearly all actives have a fitted effect of over 30% in size; also: potency is read from the fitted curve at half-maximal effect)
# Procedure, shortened: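 GeneBLAzer PPARg UAS-bla HEK293H cells carrying a UAS-driven beta-lactamase reporter were plated at 3000 cells/well, preincubated 5 h at 37C, then given compound for 17 h at 37C; LiveBLAzer B/G FRET substrate was read after 1 h at room temperature.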
# [13] = qHTS assay to identify small molecule antagonists of the peroxisome proliferator-activated receptor gamma (PPARg) signaling pathway - cell viability counter screen (AID 743194); also: nearly all actives have a fitted effect of over 55% in size
# Procedure, shortened: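 PPARg-UAS-bla HEK293H cells were plated, rested 5 h at 37 C, then treated with compounds plus rosiglitazone (50 nM final) for 17 h at 37 C; viability was then read by CellTiter-Glo luminescence after 30 min at room temperature.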
# [14] = qHTS assay for small molecule agonists of the antioxidant response element (ARE) signaling pathway (AID 743202; active = well fitted activation curve with a large enough effect in the signal ratio in the repeat runs, not every such curve was filed as active; the % refers to the signal ratio; also: potency is read from the fitted curve at half-maximal effect)
# Procedure, shortened: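 Compounds delivered in DMSO to ARE-bla HepG2 cells (2,000 cells/well, pre-incubated 5 h) and left 16 h at 37 C. LiveBLAzer B/G FRET substrate then added for 2 h at RT before fluorescence reading.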
# [15] = qHTS assay for small molecule agonists of the antioxidant response element (ARE) signaling pathway - cell viability counter screen (AID 743203; calls by dose curve; also: nearly all actives have a fitted effect of over 55% in size)
# Procedure, shortened: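 CellSensor ARE-bla HepG2 cells, 2,000 per well, rested 5 hrs at 37C/5% CO2, then exposed to compound in DMSO for 16 hrs; viability read as CellTiter-Glo luminescence after 30 min at room temperature, in the reporter wells.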
# [16] = qHTS assay for small molecule activators of the heat shock response signaling pathway - cell viability counter screen (AID 743209); also: nearly all actives have a fitted effect of over 50% in size
# Procedure, shortened: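 CellSensor HSE-bla HeLa cells, plated overnight at 37 C/5% CO2, were exposed to compounds in DMSO for 5 h at 37 C. Viability was then read in the same wells by CellTiter-Glo luminescence after 30 min at room temperature.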
# [17] = qHTS assay for small molecule activators of the heat shock response signaling pathway (AID 743210; active = well fitted activation curve with a large enough effect in the signal ratio in the repeat runs, with a control signal flat, not every such curve was filed as active; the % refers to the signal ratio; also: potency is read from the fitted curve at half-maximal effect;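 as to activation: HeLa cells with beta-lactamase reporter driven by heat shock elements; series mostly up to about 63 µM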)
# Procedure, shortened: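 Reporter gene assay: HeLa cells stably bearing an HSE-bla construct, compound treatment 5 h at 37 C, LiveBLAzer substrate 2.5 h at RT, fluorescence intensity.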
# [18] = target: Estrogen receptor (Homo sapiens) (UniProt P03372); experiment: qHTS assay to identify small molecule antagonists of the estrogen receptor alpha (ER-alpha) signaling pathway (AID 743069; active = well fitted curve in the direction sought with a large enough effect in the signal ratio in the repeat runs, not every such curve was filed as active; the % refers to the signal ratio)
# Procedure, shortened: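 Estradiol-stimulated ER-alpha-UAS-bla HEK293 cells, 18 hr compound exposure at 37C. LiveBLAzer B/G substrate, 2 hr RT, fluorescence read.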
# [19] = target: Peroxisome proliferator-activated receptor gamma (Homo sapiens) (UniProt P37231); experiment: qHTS assay to identify small molecule agonists of the peroxisome proliferator-activated receptor gamma (PPARg) signaling pathway (AID 743094; active = well fitted activation curve with a large enough effect in the signal ratio in the repeat runs, not every such curve was filed as active; the % refers to the signal ratio)
# Procedure, shortened: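 GeneBLAzer PPARg UAS-bla HEK293H cells carrying a stably integrated beta-lactamase reporter were pre-incubated 5 h at 37C, then exposed to compounds in DMSO for 17 h at 37C; LiveBLAzer B/G FRET substrate was added for 1 h at room temperature and fluorescence read.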
# Sequence of Aromatase (Homo sapiens) (P11511 whole entry, looked up): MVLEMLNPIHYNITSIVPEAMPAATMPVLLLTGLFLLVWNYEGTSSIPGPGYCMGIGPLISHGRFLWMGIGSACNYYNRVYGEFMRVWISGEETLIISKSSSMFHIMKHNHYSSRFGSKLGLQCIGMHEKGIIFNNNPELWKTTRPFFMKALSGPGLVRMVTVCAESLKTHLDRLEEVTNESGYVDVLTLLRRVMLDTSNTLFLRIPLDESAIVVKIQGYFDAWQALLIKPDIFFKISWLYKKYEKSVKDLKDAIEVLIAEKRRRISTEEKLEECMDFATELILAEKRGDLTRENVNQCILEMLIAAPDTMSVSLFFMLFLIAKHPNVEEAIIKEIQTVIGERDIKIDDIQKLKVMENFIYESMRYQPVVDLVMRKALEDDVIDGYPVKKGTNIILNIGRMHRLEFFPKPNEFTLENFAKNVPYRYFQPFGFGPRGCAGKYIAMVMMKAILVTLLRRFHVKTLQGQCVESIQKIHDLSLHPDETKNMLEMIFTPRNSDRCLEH
# Sequence of Estrogen receptor (Homo sapiens) (P03372 whole entry, looked up): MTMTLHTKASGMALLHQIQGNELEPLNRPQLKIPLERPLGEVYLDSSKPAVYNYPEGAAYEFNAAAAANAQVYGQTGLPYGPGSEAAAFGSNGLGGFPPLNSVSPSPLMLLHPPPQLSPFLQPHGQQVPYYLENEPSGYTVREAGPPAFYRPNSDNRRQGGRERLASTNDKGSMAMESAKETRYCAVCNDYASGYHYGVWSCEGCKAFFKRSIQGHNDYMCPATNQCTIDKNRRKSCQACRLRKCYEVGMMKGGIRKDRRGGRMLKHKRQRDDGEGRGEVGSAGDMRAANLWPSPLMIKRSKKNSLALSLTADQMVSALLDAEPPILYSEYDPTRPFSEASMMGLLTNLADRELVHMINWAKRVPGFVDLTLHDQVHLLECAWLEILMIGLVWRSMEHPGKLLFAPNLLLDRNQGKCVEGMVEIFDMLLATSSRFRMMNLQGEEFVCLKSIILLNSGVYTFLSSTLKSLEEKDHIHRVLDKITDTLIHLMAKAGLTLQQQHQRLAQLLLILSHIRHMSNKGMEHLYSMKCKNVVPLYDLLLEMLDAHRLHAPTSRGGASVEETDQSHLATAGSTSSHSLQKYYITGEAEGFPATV
# Sequence of Aryl hydrocarbon receptor (Homo sapiens) (P35869 whole entry, looked up): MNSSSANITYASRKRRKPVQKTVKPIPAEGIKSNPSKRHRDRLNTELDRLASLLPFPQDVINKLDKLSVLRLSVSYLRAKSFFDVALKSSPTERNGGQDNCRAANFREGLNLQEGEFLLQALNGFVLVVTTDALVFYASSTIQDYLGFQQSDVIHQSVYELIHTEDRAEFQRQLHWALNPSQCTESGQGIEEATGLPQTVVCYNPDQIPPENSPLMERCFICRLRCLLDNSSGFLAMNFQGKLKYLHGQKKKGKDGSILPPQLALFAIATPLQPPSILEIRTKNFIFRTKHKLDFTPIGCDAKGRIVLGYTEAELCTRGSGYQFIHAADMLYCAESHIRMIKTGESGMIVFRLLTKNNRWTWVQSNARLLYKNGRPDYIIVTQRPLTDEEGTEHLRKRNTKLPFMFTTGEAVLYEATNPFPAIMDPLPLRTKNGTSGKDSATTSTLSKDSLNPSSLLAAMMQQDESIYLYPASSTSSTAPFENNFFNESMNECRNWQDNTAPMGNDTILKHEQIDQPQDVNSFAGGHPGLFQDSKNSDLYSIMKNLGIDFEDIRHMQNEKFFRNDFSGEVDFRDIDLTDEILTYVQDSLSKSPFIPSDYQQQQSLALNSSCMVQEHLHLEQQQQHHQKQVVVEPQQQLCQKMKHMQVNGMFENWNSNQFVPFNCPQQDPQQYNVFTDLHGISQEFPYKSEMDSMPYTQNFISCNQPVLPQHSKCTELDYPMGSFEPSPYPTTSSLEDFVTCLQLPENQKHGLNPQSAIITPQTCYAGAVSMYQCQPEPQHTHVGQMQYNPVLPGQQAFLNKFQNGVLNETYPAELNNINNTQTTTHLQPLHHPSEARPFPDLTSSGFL
# Sequence of Peroxisome proliferator-activated receptor gamma (Homo sapiens) (P37231 whole entry, looked up): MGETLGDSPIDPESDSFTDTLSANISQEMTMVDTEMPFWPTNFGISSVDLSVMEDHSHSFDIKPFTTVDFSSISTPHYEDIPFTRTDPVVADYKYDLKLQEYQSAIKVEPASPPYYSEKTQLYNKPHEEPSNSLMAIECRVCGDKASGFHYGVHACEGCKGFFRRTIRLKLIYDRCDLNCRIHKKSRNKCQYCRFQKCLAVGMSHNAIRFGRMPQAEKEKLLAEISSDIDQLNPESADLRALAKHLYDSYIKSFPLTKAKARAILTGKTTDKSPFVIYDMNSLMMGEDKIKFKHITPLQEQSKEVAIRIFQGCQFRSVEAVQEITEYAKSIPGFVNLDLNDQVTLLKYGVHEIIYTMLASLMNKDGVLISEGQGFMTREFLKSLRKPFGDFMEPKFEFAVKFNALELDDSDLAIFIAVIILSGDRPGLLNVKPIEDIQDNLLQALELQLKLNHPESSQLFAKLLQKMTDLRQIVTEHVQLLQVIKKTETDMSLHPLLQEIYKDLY
Structure (SMILES),Potency [1],Potency [2],Potency [3],outcome [4],outcome [5],Potency [6],outcome [7],outcome [8],Potency (Aromatase (Homo sapiens)),Potency [9],Potency [10],outcome [11],Potency [12],outcome [13],Potency [14],Potency [15],Potency [16],Potency [17],Potency [18],outcome [19]
Oc1c(Br)cc(Br)cc1Br,inactive,inactive,inactive,inactive,inactive,inactive,inactive,inactive,inactive,inactive,inactive,inactive,43.7 µM (active),inactive,15.4 µM (active),inactive,inactive,inactive,,
O=C(O)COc1ccccc1,inactive,inactive,inactive,inactive,inactive,inactive,inactive,inactive,inactive,inactive,inactive,inactive,inactive,inactive,inactive,inactive,inactive,inactive,inactive,inactive
Cc1cccc(N)c1,inactive,inactive,inactive,inactive,inactive,inactive,inactive,inactive,,inactive,,inactive,inactive,inactive,inactive,inactive,inactive,inactive,,
O=C(O)CCCc1ccc(N(CCCl)CCCl)cc1,61.1 µM (active),30.8 µM (active) and 27.3 µM (active),inactive,inactive,inactive,inactive,inactive,inactive,inactive,inactive and 30.6 µM (active),inactive,inactive,inactive,inactive,inactive,inactive,inactive,inactive,,inactive
O=C(O)C1C(C(=O)O)C2(Cl)C(Cl)=C(Cl)C1(Cl)C2(Cl)Cl (stereo not drawn),inactive,inactive,inactive,inactive,inactive,inactive,inactive,inactive,inactive,inactive,inactive,inactive,,inactive,inactive,inactive,inactive,inactive,,
Cc1cccc(C)c1NC(=O)CN1CCCC1=O,inactive,inactive,inactive,inactive,inactive,inactive,inactive,inactive,inactive,inactive,inactive,inactive,inactive,inactive,inactive,inactive,inactive,,,
Cc1cccc(N)c1C,inactive,inactive,inactive,inactive,inactive,inactive,inactive,inactive,inactive,inactive,inactive and 48.6 µM (active),inactive,inactive,inactive,inactive,inactive,inactive,inactive,,
CCCCC(CC)C(=O)Cl (stereo not drawn),inactive,inactive,inactive,inactive,inactive,inactive,inactive,inactive,inactive,inactive,inactive,inactive,inactive,inactive,inactive,inactive,inactive,inactive,,
CCNc1nc(Cl)nc(NC(C)C)n1,inactive,inactive,inactive,inactive,inactive,inactive,inactive,inactive,inactive,inactive,inactive,inactive,inactive,inactive,inactive,inactive,inactive,inactive,,
Cl/C=C/Cl,inactive,inactive,inactive,inactive,inactive,inactive,inactive,inactive,inactive,inactive,inactive,inactive,,inactive,inactive,inactive,inactive,inactive,,
ClCCOCCCl,inactive,inactive,inactive,inactive,,,,inactive,inactive,inactive,inactive,inactive,inactive,inactive,inactive,inactive,inactive,inactive,,inactive
C=CC(=O)OCCCCCC(C)C,inactive,inactive,inactive,inactive,inactive,80.9 µM (active) and inactive,inactive,inactive,inactive,inactive,inactive,inactive,,inactive,inactive,inactive,inactive,inactive,,inactive
CCOc1ccc(N)cc1,inactive,inactive,inactive,inactive,inactive,inactive,inactive,inactive,inactive,inactive,48.7 µM (active) and inactive,inactive,,inactive,,inactive,inactive,inactive,inactive,
Cc1ccc(O)c(C)c1,inactive,inactive,inactive,inactive,inactive,inactive,inactive,inactive,inactive,inactive,inactive,inactive,inactive,inactive,,inactive,inactive,inactive,,
COC(C)(C)CCCC(C)C/C=C/C(C)=C/C(=O)OC(C)C (stereo not drawn),inactive,inactive,inactive,inactive,,,,inactive,inactive,inactive,inactive and 60.1 µM (active),inactive,inactive,inactive,inactive,inactive,inactive,,,inactive
C=CCN=C=S,inactive,inactive,inactive,inactive,inactive,inactive,inactive,inactive,inactive,inactive,inactive,inactive,inactive,inactive,inactive,inactive,inactive,inactive,,inactive

Structure (SMILES),Potency [1],Potency [2],Potency [3],outcome [4],outcome [5],Potency [6],outcome [7],outcome [8],Potency (Aromatase (Homo sapiens)),Potency [9],Potency [10],outcome [11],Potency [12],outcome [13],Potency [14],Potency [15],Potency [16],Potency [17],Potency [18],outcome [19]
O=C(O)C(Br)Br,inactive,inactive,inactive,inactive,inactive,inactive,inactive,inactive,inactive,inactive,,inactive,inactive,inactive,0.0863 µM (active),inactive,inactive,inactive,,
Nc1cccc(Cl)c1,inactive,inactive,inactive,inactive,inactive,inactive,inactive,inactive,inactive,inactive,,inactive,inactive,inactive,inactive,inactive,inactive,,,inactive
c1ccc2c(c1)CCCC2,inactive,inactive,inactive,inactive,inactive,inactive,inactive,inactive,inactive,inactive,inactive,inactive,inactive,inactive,inactive,inactive,inactive,inactive,inactive,inactive
OCC(O)CCl (stereo not drawn),inactive,inactive,inactive,inactive,inactive,inactive,inactive,inactive,inactive,inactive,inactive,inactive,inactive,inactive,inactive,inactive,inactive,inactive,,inactive
CCSC(=O)N1CCCCCC1,inactive,inactive,inactive,inactive,inactive,inactive,inactive,inactive,inactive,inactive,inactive,inactive,inactive,inactive,inactive,inactive,inactive,inactive,inactive,
C=CC#N,inactive,inactive,inactive,inactive,inactive,inactive,inactive,inactive,inactive,inactive,inactive,inactive,inactive,inactive,inactive,inactive,inactive,inactive,inactive,inactive
O=C/C=C/c1ccccc1,inactive,inactive,inactive,inactive,inactive,inactive and 61.1 µM (active),inactive,inactive,inactive,inactive,inactive,inactive,inactive,inactive,inactive,inactive,inactive,inactive,,inactive
C[C@H]1C(=O)O[C@@H]2CCN3CC=C(COC(=O)[C@](C)(O)[C@]1(C)O)[C@H]23,inactive,inactive,inactive,inactive,inactive,inactive,inactive,inactive,inactive,inactive,inactive,inactive,inactive,inactive,inactive,inactive,inactive,inactive,inactive,
COS(=O)(=O)OC,inactive,inactive,inactive,inactive,inactive,inactive,inactive,inactive,inactive,inactive,inactive,inactive,inactive,inactive,inactive,inactive,inactive,inactive,,inactive
Sc1ccccc1,inactive,inactive,inactive,inactive,inactive,inactive,inactive,inactive,inactive,inactive,inactive,inactive,,inactive,inactive,inactive,inactive,44.3 µM (active) and inactive,inactive,
OCc1ccco1,inactive,inactive,inactive,inactive,inactive,inactive,inactive,inactive,inactive,inactive,inactive,inactive,inactive,inactive,inactive,inactive,inactive,inactive,,
CNC(=O)O/N=C/C(C)(C)S(C)(=O)=O,inactive,inactive,inactive,inactive,inactive,inactive,inactive,inactive,inactive,inactive,inactive,inactive,inactive,inactive,inactive,inactive,inactive,inactive,,inactive
CN(C)C(=O)Cl,inactive,inactive,inactive,inactive,inactive,inactive,inactive,inactive,inactive,inactive,inactive,inactive,inactive,inactive,inactive,inactive,inactive,inactive,,
CC(C)c1cccc(C(C)C)c1O,inactive,inactive,inactive,inactive,inactive,inactive,inactive,inactive,inactive,inactive,inactive,inactive,inactive,inactive,inactive,inactive,inactive,inactive,,inactive
Nc1ncc([N+](=O)[O-])s1,,inactive,inactive,inactive,inactive,inactive and 61.1 µM (active),inactive,inactive,inactive,inactive,inactive,inactive,inactive,inactive,inactive,inactive,inactive,inactive,,
